Out of some 310,000 compounds screened, about 2,200 (0.71%) showed an effect of 50% or more. The effect is printed as a negative number. The sample as a whole holds a higher share of strong results than the screen did.

human ether-à-go-go-related gene (hERG) potassium channel, sequence (Q12809 whole entry, looked up): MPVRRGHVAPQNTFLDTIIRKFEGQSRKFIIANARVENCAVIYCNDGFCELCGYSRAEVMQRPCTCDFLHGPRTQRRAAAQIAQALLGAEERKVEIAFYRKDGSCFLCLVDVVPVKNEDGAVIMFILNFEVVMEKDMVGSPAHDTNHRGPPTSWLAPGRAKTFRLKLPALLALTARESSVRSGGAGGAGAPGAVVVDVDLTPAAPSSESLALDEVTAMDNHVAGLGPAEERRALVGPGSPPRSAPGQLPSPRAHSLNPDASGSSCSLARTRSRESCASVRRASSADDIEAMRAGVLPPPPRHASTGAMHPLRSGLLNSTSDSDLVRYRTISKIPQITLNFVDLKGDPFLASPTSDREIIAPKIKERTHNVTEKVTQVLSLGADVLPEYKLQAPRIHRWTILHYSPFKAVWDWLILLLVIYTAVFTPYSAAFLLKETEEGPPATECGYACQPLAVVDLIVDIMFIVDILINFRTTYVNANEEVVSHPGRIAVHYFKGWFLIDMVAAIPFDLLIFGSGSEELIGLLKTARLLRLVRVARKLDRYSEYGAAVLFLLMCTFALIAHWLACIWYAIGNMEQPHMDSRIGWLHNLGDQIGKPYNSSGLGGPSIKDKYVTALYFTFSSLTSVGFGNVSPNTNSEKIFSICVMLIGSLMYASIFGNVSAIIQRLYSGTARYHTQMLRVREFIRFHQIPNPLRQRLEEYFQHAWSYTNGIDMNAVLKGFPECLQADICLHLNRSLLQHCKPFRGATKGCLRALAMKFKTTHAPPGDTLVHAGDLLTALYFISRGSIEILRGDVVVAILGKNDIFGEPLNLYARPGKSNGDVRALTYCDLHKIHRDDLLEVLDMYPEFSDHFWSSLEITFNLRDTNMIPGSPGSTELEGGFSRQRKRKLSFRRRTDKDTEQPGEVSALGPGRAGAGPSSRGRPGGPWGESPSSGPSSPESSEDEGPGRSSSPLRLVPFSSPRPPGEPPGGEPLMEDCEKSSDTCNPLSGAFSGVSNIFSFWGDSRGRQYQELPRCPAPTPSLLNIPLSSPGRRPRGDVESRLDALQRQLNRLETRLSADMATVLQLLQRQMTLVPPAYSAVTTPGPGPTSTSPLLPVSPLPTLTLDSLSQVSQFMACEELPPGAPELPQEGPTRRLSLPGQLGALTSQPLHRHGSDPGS

In this assay the target is human ether-à-go-go-related gene (hERG) potassium channel (human, UniProt Q12809). As to the kind of experiment: primary screen, population patch clamp on CHO cells stably expressing hERG; higher = less effect of the substance. The method, then:
Briefly, Chinese hamster ovary (CHO) cells stably expressing the hERG channel were dislodged from tissue culture flasks and dispensed into PPC plates. […] During the recording, background leak currents were estimated by a 100 ms step to -80 mV from an initial holding potential of -70 mV and subtracted from the subsequent current measurement. The campaign was conducted in two phases using slight differences in recording protocol. In the first phase, the initial voltage pulse used a 100 ms step to -30 mV from a holding potential of -70 mV, a 2 s conditioning step to +25 mV, and a 2 s test step to -30 mV. During the second phase of the screen, the potential during the conditioning step was raised to +45 mV. In both phases of the campaign, a secondary voltage pulse was applied using the same parameters as the second phase initial pulse. The initial and secondary pulses were applied in the absence of compound, and upon application of 1 μM and 10 μM test concentrations. Small molecule effects on hERG current density were quantified by […].
For the molecule `COc1ccc(CNC(=O)COC(=O)CC2CC3CCC2C3)cc1OC` (centres unmarked), the “hERG current change (%, negative = inhibition) at 1uM” value is 6.66%.
Turning to `Cc1cc(C(=O)NC2CC(C)(C)Cc3c2cnn3-c2cccc(F)c2)nn1C` (centres unmarked), the “hERG current change (%, negative = inhibition) at 1uM” value was 9.79%.
To `O=C(NC(=S)Nc1ncc(Br)cc1Br)c1cncc(Br)c1` belongs 4.04%; to `COc1cc(CNCCc2ccc(S(N)(=O)=O)cc2)ccc1OCc1ccc(Cl)cc1.Cl`, -1.77%; to `CC(C)Cn1c(N2CCN(C(=O)/C=C/c3ccccc3)CC2)nc2ccccc21`, -32.9%.
Under `COc1cc(OC)cc(C(=O)NCC2CCCN(Cc3ccc(SC)cc3)C2)c1` (centres unmarked) stands -34.6%.
To `O=C(CCS(=O)(=O)Cc1ccccc1)N1CCc2ccccc2C1` belongs 8.69%.
Regarding `O=C(c1cccc(C(F)(F)F)c1)C1CCCN(Cc2cccn2-c2ccccn2)C1` (centres unmarked), the “hERG current change (%, negative = inhibition) at 1uM” value was -90.4%.
For `Cc1ccc2c(c1)C1CN(C)CCC1N2C(=O)c1ccccc1NS(=O)(=O)c1ccc(F)cc1` (centres unmarked), the “hERG current change (%, negative = inhibition) at 1uM” value was determined as 11.8%.
Under `O=[N+]([O-])c1cccc2c(N3CCOCC3)ccnc12` stands 10%; under `Cc1cccc(NC(=O)NC2(C(=O)NCc3ccco3)CCCCC2)c1`, 2.75%.
Under `CCCn1nc(C(=O)Nc2ccc(N3CCOCC3)cc2)c2ccccc2c1=O` stands 1.6%.
Under `COCc1cc(=O)[nH]c(Nc2nc(C)c3ccccc3n2)n1` stands 6.35%; under `CN1CCN(c2ccc([N+](=O)[O-])cc2NC(=O)c2ccccc2Cl)CC1`, -75.6%.
As for `Cc1cccn2c(=O)c3cc(C(N)=S)c(=N)n(CCCN4CCOCC4)c3nc12`, the “hERG current change (%, negative = inhibition) at 1uM” value is given as -90.5%.
For `COCCn1nnnc1C(c1ccc(OC)cc1OC)N1CCN(c2ccccc2)CC1` (centres unmarked), the “hERG current change (%, negative = inhibition) at 1uM” value is recorded as -54.1%.
To `CCc1ccc(CN(C)C(=O)C2CCC(=O)N(CC3CCCCC3)C2)cc1` (centres unmarked) belongs -12.3%.
Consider `Cc1cccc(OCC(O)Cn2c(=N)n(Cc3ccccc3)c3ccccc32)c1.Cl` (centres unmarked), for which the “hERG current change (%, negative = inhibition) at 1uM” value is listed as -16.4%.
To `O=C(CCCN1C(=O)/C(=C\c2cccs2)SC1=S)NNC(=O)c1ccncc1` belongs 4.39%; to `OCCC1CN(C2CCC2)CCN1Cc1ccc(F)c(F)c1` (centres unmarked), 12.1%; to `Cc1ccc(C(=O)N/C(=C/c2ccccc2F)C(=O)NCCCn2ccnc2)cc1`, -22.5%.
`CCN(CC)CCOC(=O)C(Cc1ccco1)Cc1cccc2ccccc12.O=C(O)C(=O)O` (centres unmarked): the “hERG current change (%, negative = inhibition) at 1uM” value is -62.8%.
To `CCN(CC1CCCN(CCc2cccc(OC)c2)C1)C(=O)c1ccoc1C` (centres unmarked) belongs -27.8%.

The values above are taken from publication PMC4336329 (PLoS ONE, 2015).
